Data from PubChem BioAssay AID1159580 (chemical genetic matrix, 2015).
“And” between values parts separate entries of the source, which are not always exact repeats. Identical values can stand only once. Out of some 5,500 compounds screened, about 2,000 (36%) were called active. Not shown: some 18% with an inconclusive outcome. Cut-off read from the data, not from the text of the source: active = normalized growth mostly below about 0.91 (no sharp cut-off); inconclusive = no clear call, values can overlap the other calls; inactive = mostly above about 0.92. The list shows a part of the results.

Experiment: chemical genetic growth profiling, strain panel (AID 1159580);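 note: tested at 20 µM; growth read once vehicle control cultures reached saturation at 30 °C; 1 = growth at the plate median or of vehicle wells; lower values mean less growth of the strain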
Conditions: S. cerevisiae deletion strains, growth OD

Measured: normalized growth

Cc1c(NC(=O)c2cccnc2)c(=O)n(-c2ccccc2)n1C
inactive: locus YAL013W, strain DEP1, active compounds read low 0.996 | locus YAL021C, strain ccr4, active compounds read low 1.02 | locus YAL026C, strain drs2, active compounds read low 0.999 | locus YAL030W, strain snc1, active compounds read low 1 | locus YBL061C, strain skt5, active compounds read low 1 | locus YBR009C, strain hhf1, active compounds read low 0.966 | locus YBR021W, strain FUR4, active compounds read low 1.03 | locus YBR023C, strain chs3, active compounds read low 1.01 | locus YBR171W, strain sec66, active compounds read low 1 | locus YBR229C, strain ROT2, active compounds read low 0.964 | locus YBR231C, strain swc5, active compounds read low 1.01 | locus YBR279W, strain paf1, active compounds read low 0.999 | locus YCL011C, strain gbp2, active compounds read low 1 | locus YCL016C, strain dcc1, active compounds read low 0.999 | locus YCL029C, strain bik1, active compounds read low 0.997 | locus YCL061C, strain MRC1, active compounds read low 1 | locus YCL069W, strain vba3, active compounds read low 0.989 | locus YCR088W, strain abp1, active compounds read low 0.997 | locus YDL005C, strain med2, active compounds read low 1 | locus YDL035C, strain GPR1, active compounds read low 0.992 | locus YDL040C, strain nat1, active compounds read low 0.988 | locus YDL074C, strain BRE1, active compounds read low 0.949 | locus YDL101C, strain DUN1, active compounds read low 0.981 | locus YDL134C, strain PPH21, active compounds read low 1.01 | locus YDL185W, strain tfp1, active compounds read low 0.983 | locus YDL192W, strain arf1, active compounds read low 0.994 | locus YDR001C, strain nth1, active compounds read low 0.992 | locus YDR069C, strain doa4, active compounds read low 1.01 | locus YDR101C, strain arx1, active compounds read low 0.988 | locus YDR137W, strain rgp1, active compounds read low 0.992 | locus YDR159W, strain sac3, active compounds read low 1 | locus YDR162C, strain NBP2, active compounds read low 1 | locus YDR195W, strain ref2 0.998 | locus YDR297W, strain sur2, active compounds read low 0.999 | locus YDR318W, strain mcm21, active compounds read low 1 | locus YDR334W, strain swr1, active compounds read low 0.999 | locus YDR335W, strain msn5, active compounds read low 0.997 | locus YDR388W, active compounds read low 1 | locus YDR392W, strain spt3, active compounds read low 0.934 | locus YDR502C, strain sam2, active compounds read low 0.994 | locus YEL003W, strain gim4, active compounds read low 1 | locus YEL037C, strain rad23, active compounds read low 0.994 | locus YEL061C, strain CIN8 (second series), active compounds read low 1 | locus YEL061C, strain CIN8, active compounds read low 0.98 | locus YER015W, strain faa2, active compounds read low 1 | locus YER016W, strain bim1, active compounds read low 1 | locus YER110C, active compounds read low 0.997 | locus YER111C, strain swi4, active compounds read low 0.997 | locus YER155C, strain BEM2 (second series), active compounds read low 1.02 | locus YER155C, strain BEM2, active compounds read low 1 | locus YER167W, strain BCK2, active compounds read low 1 | locus YFR010W, strain ubp6, active compounds read low 0.997 | locus YGL078C, strain dbp3, active compounds read low 0.988 | locus YGL086W, strain mad1, active compounds read low 0.985 | locus YGL167C, strain pmr1, active compounds read low 1 | locus YGL173C, strain kem1, active compounds read low 1.01 | locus YGL227W, strain vid30, active compounds read low 0.998 | locus YGL240W, strain doc1, active compounds read low 1.01 | locus YGL248W, strain PDE1, active compounds read low 0.974 | locus YGL253W, strain hxk2, active compounds read low 1 | locus YGR078C, strain PAC10, active compounds read low 0.97 | locus YGR135W, strain pre9, active compounds read low 1.07 | locus YGR252W, strain gcn5, active compounds read low 1.02 | locus YHR013C, strain ard1, active compounds read low 0.96 | locus YHR027C, strain rpn1, active compounds read low 1.01 | locus YHR030C, strain SLT2, active compounds read low 1 and 1.04 | locus YHR079C, strain IRE1 (second series), active compounds read low 0.992 | locus YHR079C, strain IRE1, active compounds read low 1.02 | locus YHR094C, strain hxt1, active compounds read low 0.998 | locus YHR129C, strain ARP1, active compounds read low 1 | locus YHR142W, strain chs7, active compounds read low 1 | locus YHR200W, strain rpn10, active compounds read low 0.992 | locus YIL066C, strain RNR3, active compounds read low 0.974 | locus YIL073C, strain SPO22, active compounds read low 1.04 | locus YIL125W, strain kgd1, active compounds read low 0.987 | locus YIR030C, strain dcg1, active compounds read low 0.999 | locus YJL092W, strain hpr5, active compounds read low 1 | locus YJL095W, strain BCK1 (second series), active compounds read low 1 | locus YJL095W, strain BCK1, active compounds read low 0.964 and 1.04 | locus YJL115W, strain asf1, active compounds read low 1 | locus YJL129C, strain trk1, active compounds read low 1.01 | locus YJL134W, strain LCB3, active compounds read low 0.995 | locus YJL154C, strain vps35, active compounds read low 0.989 | locus YJL164C, strain tpk1, active compounds read low 1.01 | locus YJL166W, strain qcr8, active compounds read low 1.01 | locus YJL168C, strain set2, active compounds read low 0.987 | locus YJL187C, strain SWE1 (second series), active compounds read low 0.95 | locus YJL187C, strain SWE1, active compounds read low 0.999 | locus YJR043C, strain POL32, active compounds read low 0.924
